Screening data (PubChem)
A selection: hits, their analogues and other compounds. The true share with any hit is near 7.2%.
MARV entry inh = qHTS for inhibitors of binding or entry into cells for Marburg Virus; AID 540276, 2011; Marburg virus pseudotyped entry inhibition, cell reporter; Potency, µM (series often up to 37.8 µM), inactives show top-dose activity change, negative = inhibition, most hits filed as inhibitors; actives 1.8% (n = 300,000); calls by dose curve; tested in HEK293 cells; also: potency is read from the fitted curve at half-maximal effect; % is scaled to controls: 0 for no effect and ±100 for the full control effect
HCV inhibitor = qHTS Assay for Inhibitors of Hepatitis C Virus (HCV). Potency, µM (series often up to 41.8 µM), for inactives: at the highest dose activity change, negative = inhibition, most hits filed as inhibitors. actives 3.4% (n = 340,000). Huh7.5.1 HCVcc-Cre infection, luciferase reporter, 44 h; also: potency is read from the fitted curve at half-maximal effect; % is scaled to controls: 0 for no effect and ±100 for the full control effect
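A cell-based infection assay in which seeded cells (1,000 per well) receive test compound after 4 h, are inoculated with HCVcc-Cre at approximately 0.5 moi, and are incubated 44 h before luminescence detection.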
RE007 growth inh = qHTS Assay for Inhibitors of the HIV-1 protein Vpr | S. pombe RE007 Vpr strain, BacTiter-Glo ATP luminescence, 24 h | Potency, µM (top dose mostly 92.2 µM), for inactives: at the highest dose activity change, negative = less growth, usual class: inhibitors | actives 0.21% (n = 360,000) | AID 651644, 2012; active = well fitted falling curve with a large enough effect; inconclusive = small, poorly fitted or top-dose-only effect; inactive = no such curve, though single readings can be large or run the other way; also: potency is read from the fitted curve at half-maximal effect; % is scaled to controls: 0 for no effect and ±100 for the full control effect; nearly all actives have a fitted effect of over 50% in size
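Fission yeast strain RE007, carrying one chromosomally integrated HIV-1 vpr copy, was seeded at OD 0.01 in PMG+AL medium with 23 nL pinned compound. After 24 h at 30 °C and 99% humidity, viability was read by BacTiter-Glo luminescence.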
FMDV inh = High Throughput Screening for Foot and Mouth Disease Virus Antivirals | FMDV antiviral cell-based qHTS | AID 1159524, 2015 | Potency, µM (series often up to 57.9 µM), inactives show at the top dose activity change, negative = inhibition, usual class: inhibitors | actives 1.2% (n = 410,000); calls by dose curve; tested in HEK293T cells; also: read-out not given here; potency is read from the fitted curve at half-maximal effect; % is scaled to controls: 0 for no effect and ±100 for the full control effect; nearly all actives have a fitted effect of over 45% in size
Lassa entry inh = qHTS for Inhibitors of binding or entry into cells for Lassa Virus; actives 1.2% (n = 300,000); Potency, µM (doses to about 37.9 µM), for the others: at the highest dose activity change, negative = inhibition, actives largely listed as inhibitors; Lassa virus pseudotype entry inhibition, cell reporter; calls by dose curve; tested in HEK293 cells; also: potency is read from the fitted curve at half-maximal effect; % is scaled to controls: 0 for no effect and ±100 for the full control effect; nearly all actives have a fitted effect of over 50% in size
Sm TGR inh = qHTS Assay for the Inhibitors of Schistosoma Mansoni Peroxiredoxins; actives 3% (n = 360,000); purified TGR, DTNB reduction, TNB absorbance 405 nm; Potency, µM (highest dose often 114 µM), without a hit: top-dose activity change, negative = inhibition, usual class: inhibitors; also: potency is read from the fitted curve at half-maximal effect; % is scaled to controls: 0 for no effect and ±100 for the full control effect; nearly all actives have a fitted effect of over 60% in size
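First, TGR (20 nM dispensed) and NADPH were mixed with compound. Second, a 15 min room-temperature incubation followed. Third, further NADPH and then DTNB were added to start the reaction. Finally, TNB absorbance was monitored kinetically.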
WI-38 cytotox = High Content Assay for Compounds that inhibit the Assembly of the Perinucleolar Compartment: WI-38 Cytotoxicity. shares compounds with MARV entry inh. WI-38 normal lung fibroblasts, ATPLite luminescence ATP viability, 24 h. Potency, µM (titrated, usually from 46.1 µM), without a hit: top-dose activity change, negative = cytotoxicity, actives largely listed as inhibitors. 120 tested, under 10 active
PNC assembly inh = High Content Assay for Compounds that inhibit the Assembly of the Perinucleolar Compartment: Confirmation of PNC Inhibition; actives 50% (n = 120); Potency, µM (series often up to 46.1 µM), without a hit: at the highest dose activity, negative = PNC inhibition, most hits filed as inhibitors; AID 2730, 2010; PC3M PTB-GFP, PNC prevalence imaging, 16 h; shares compounds with MARV entry inh
PC3M caspase = High Content Assay for Compounds that inhibit the Assembly of the Perinucleolar Compartment: PC3M Caspase 3/7 Activation; activity change, positive = activation, % at 46.1 µM; shares compounds with MARV entry inh; PC3M-GFP caspase 3/7 activation, luminescence, 24 h; 120 tested, under 10 active
* hit, by the source's call; ? = inconclusive; . = not tested or not shown; [ ] = remark or other dose. Unless noted, calls follow the shape of the dose curve; as a rule, active = well fitted curve in the direction sought with a large enough effect; inconclusive = small, poorly fitted or top-dose-only effect, or another doubt; inactive = no such curve, though single readings can be large; an effect the other way counts as inactive or inconclusive.

SMILES	MARV entry inh	HCV inhibitor	RE007 growth inh	FMDV inh	Lassa entry inh	Sm TGR inh	WI-38 cytotox	PNC assembly inh	PC3M caspase
CCNC(=S)N1CCN(c2nc(-c3ccc(F)cc3)cs2)CC1	.	?	-15%	?	.	-3%	.	.	.
Cc1ccc(NC2=C/C(=N/S(=O)(=O)c3cccs3)c3ccccc3C2=O)cc1	4.6µM*	?	-19%	7.9µM*	4.1µM*	-19%	32µM*	25µM*	?
Cc1cc(C)cc(S(=O)(=O)c2cn(C)c3cc(N4CCCC4)c(F)cc3c2=O)c1	.	.	.	14%	?	2%	.	.	.
CC(C)Cc1nnc(NS(=O)(=O)c2ccc([N+](=O)[O-])cc2)s1	2%	18%	1%	22%	0%	?	.	.	.
Cc1ccc(S(=O)(=O)N2CCN(C3CCN(Cc4ccccc4)CC3)CC2)cc1	0%	-17%	0%	.	-5%	7%	.	.	.
CS(=O)(=O)Nc1c(O)ccc2c1CCCC2C1=NCCN1 (stereo unspecified)	.	.	.	-3%	.	.	.	.	.
Cc1cc(C)nc(-c2cccc3c2OC(CNC(=O)c2ccc(Cn4nc(C)cc4C)cc2)C3)n1 (stereo unspecified)	.	.	.	-9%	.	.	.	.	.
C=CCN=c1scc(-c2ccccc2)n1/N=C/c1ccccn1	2.8µM*	14µM*	?	10%	?	-16%	?	2µM*	-15
Cc1ccc(C(C)C)c(OCc2ccc(C(=O)N/N=C/c3ccc(O)cc3O)cc2)c1	6.3µM*	3.2µM*	-2%	0%	?	1%	-7%	?	-2
CCN1C(=O)C(Cc2nc3ccccc3c(=O)n2-c2cccc(C)c2)c2ccccc21 (stereo unspecified)	-1%[46.1 µM]	.	.	16%	-20%[46.1 µM]	-3%	.	.	.
O=C1C(Nc2ccccc2)=C/C(=N/S(=O)(=O)c2cccs2)c2ccccc21	4.1µM*	4µM*	?	?	?	?	28µM*	?	?
O=C(NC(Cc1c[nH]c2ccccc12)C(=O)Nc1ccc(OC(F)(F)F)cc1)c1cccs1 (stereo unspecified)	2.6µM*	?	0%	?	2.1µM*	16%	-10%	7.1µM*	-3
CCCCCN1C(C(=O)c2ccccc2)=C(NC(=O)c2ccc(OC)c(OC)c2)c2ccccc2S1(=O)=O	-18%[46.1 µM]	.	.	?	7%[46.1 µM]	14%	.	.	.
COc1cc(Cl)c(NS(=O)(=O)c2ccc3c(c2)CC(C)N3C(=O)C2CCC2)c(OC)c1 (stereo unspecified)	.	.	.	?	?	20%	.	.	.
Cc1cccc(/C=C(\c2nc3ccccc3[nH]2)S(=O)(=O)c2ccccc2)c1	13µM*	11µM*	-2%	8.9µM*	?	?	?	22µM*	-10
COc1ccccc1NS(=O)(=O)c1cccc(C(=O)NC2CCN(Cc3ccccc3)CC2)c1	?	?	-10%	?	-28%	-9%	.	.	.
O=C(COC(=O)Cc1ccsc1)NCC1CCCCC1	3%[46.1 µM]	-11%	35%	-2%	-4%	-40%	-9%	-13%	0
CCn1nc(C)c2c(-c3ccccc3)cc(=O)n(C(C)C(=O)Nc3ccc(OC)c(OC)c3)c21 (stereo unspecified)	.	.	.	-24%	-7%[46.1 µM]	2%	.	.	.
O=C(NCc1ccco1)C1CCN(Cc2ccc(F)cc2)CC1	2%[46.1 µM]	-7%	-7%	-13%	15%	0%	-6%	-6%	-2
Cc1ccc(S(=O)(=O)N(C)c2ccc(OCC(=O)Nc3nc4ccccc4s3)cc2)cc1	15µM*	?	6%	?	?	?	-20%	?	-10
Cc1cccc(-n2c(SCC(=O)Nc3ncc(Cl)cc3Cl)nc3ccccc32)c1	1.2µM*	11µM*	-2%	0%	0.82µM*	4%	-15%	5µM*	-4
O=C1c2ccccc2NC(c2cccc([N+](=O)[O-])c2)N1O (stereo unspecified)	.	?	8%	-22%	.	-7%	.	.	.
COc1ccc(NC(=O)C2(C)Cc3c(-c4cccc(C(N)=O)c4)ccnc3O2)cc1OC (stereo unspecified)	.	.	22%	-24%	.	.	.	.	.
Cc1cc(=O)[nH]c(N=N/C(=N/Nc2ccccc2C)c2ccccc2)n1	0.79µM*	?	8%	-9%	4µM*	9%	-7%	?	-8
N#Cc1ccc(CN2CCC3(CC2)CCN(C(=O)c2csnn2)CC3)cc1	.	.	.	-13%	.	.	.	.	.
SMILES	MARV entry inh	HCV inhibitor	RE007 growth inh	FMDV inh	Lassa entry inh	Sm TGR inh	WI-38 cytotox	PNC assembly inh	PC3M caspase
Nc1cccc2nc3ccccc3cc12	.	8%	-10%[18.4 µM]	-14%	.	-2%	-17%	?	?
CC(C)c1ccc(S(=O)(=O)/N=C2/C=C(Sc3ncn[nH]3)C(=O)c3ccccc32)cc1	?	2.5µM*	?	22µM*	?	0.28µM*	-4%	?	-4
Cc1ccc(OCC(=O)Nc2cc(-c3cccc(C)c3)nn2-c2ccccc2)cc1	.	.	.	17%	7%[46.1 µM]	10%	.	.	.
Cc1ccc(C)c(N2CCN(c3ncnc4c3cnn4-c3ccccc3)CC2)c1	-4%	10%	-14%	?	.	-3%	.	.	.
NS(=O)(=O)c1ccc(CNc2ncnc3sccc23)cc1	2%[46.1 µM]	-5%	0%	-27%	-1%	-17%	.	.	.
CCN(CC)CCN(C(=O)c1ccc2ccccc2c1)c1nc2ccc(OC)cc2s1	.	?	0%	-17%	.	4%	.	.	.
CCN=c1scc(-c2ccccc2)n1/N=C/c1ccccn1	?	?	-8%	?	1.5µM*	4%	16µM*	4µM*	-24
Cc1ccccc1C(=O)NNC(=S)Nc1cccc(C(F)(F)F)c1	?	?	8%	13%	?	-18%	-3%	-20%	-7
